PABP polyA inh = PABP-poly(A) binding inhibition; P11940; PABP-poly(A) RNA binding, fluorescence polarization; calls only at 35 µM; 290,000 tested, 1% active;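 also: calls also rest on retests at 20 µM and on dose response follow-up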
eIF4H inh = inhibitors of RNA binding by human eIF4H. eIF4H fluorescence polarization binding assay. 290,000 tested, 0.94% active. inhibition, % at 35 µM. AID 2012. Q15056;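 also: calls also rest on retests at 20 µM and on dose response follow-up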
PABP1 MLLE inh = inhibitors of microRNA-mediated deadenylation, human PABP1 MLLE binding; P11940; GST-MLLE / FITC-PAM2 fluorescence polarization; inhibition, % at 20 µM; 360,000 tested, 0.36% active; in the data active = inhibition above about 35%, passing the limit was not always enough
eIF4E 4G PPI = eIF4E/eIF4G interaction inhibition in translation initiation; AID 782; 220,000 tested, 0.37% active; TR-FRET eIF4E-eIF4GI(517-606) binding, 2 h; inhibition, % at 21.7 µM; P63073+Q04637;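 active = inhibition above about 30%, limit read from the data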
EBV gp42 block = EBV gp42 inhibition | AID 1085 | Fluorescence polarization binding assay, mP read-out | inhibition, % (tested at 21.74 µM) | 220,000 tested, 0.42% active; in the data active = inhibition above about 50%
Each line names hits and unclear results; the compound was inactive in the other large screens; [ ] = dose if it differs, or a comment. The list is not random: actives were taken first. Their share in the collection is about 1.7%. Unless noted, no rule for the calls is given here.

CCN(c1ccc(OC)cc1)S(=O)(=O)N1CCCC(C(=O)NC(C)c2ccccc2)C1 (configuration not stated)	none (no result: PABP polyA inh, eIF4H inh, eIF4E 4G PPI, EBV gp42 block)
Cc1cc(C)cc(-n2c(SCC(=O)Nc3cccc(S(=O)(=O)NC4=NCCCCC4)c3)nc3ccccc3c2=O)c1	PABP polyA inh active, eIF4H inh active
CC(=O)Nc1ccc(NC(=S)NC(=O)/C=C/c2ccco2)cc1	eIF4H inh 74 (no result: eIF4E 4G PPI, EBV gp42 block)
CCCN1C(=O)/C(=C\C=C2\N(CC)c3ccccc3C2(C)C)SC1=S	PABP polyA inh inconclusive, eIF4H inh inconclusive, EBV gp42 block active
CN(C)S(=O)(=O)c1cccc(-c2nn(-c3ccccc3)cc2/C=C2\SC(=S)NC2=O)c1	PABP polyA inh active, eIF4H inh inconclusive
O=[N+]([O-])c1ccc(Cl)c(-c2ccc(/C=N/c3c(-c4ccco4)nc4ccccn34)o2)c1	PABP polyA inh active, eIF4H inh inconclusive
O=C(/C=C/c1ccco1)NC(=S)Nc1cccc(C(=O)O)c1	PABP polyA inh active, eIF4H inh 86 (no result: eIF4E 4G PPI, EBV gp42 block)
O=C(Nc1ccccc1Cl)c1ccc2nccnc2c1	none (no result: eIF4E 4G PPI, EBV gp42 block)
Cc1ccc(N2C(=O)SC(N(CC(=O)O)c3cccc(C)c3)C2=O)cc1 (configuration not stated)	none
Cc1ccccc1C(=O)N1CCN(c2ccc(NC(=O)c3ccc4c(c3)OCCO4)cc2)CC1	none (no result: eIF4E 4G PPI, EBV gp42 block)
CCc1ccccc1NCC(=O)Nc1ccccc1C(=O)OC	eIF4H inh active
O=C(O)c1ccccc1Nc1ccnc(Cl)n1	eIF4E 4G PPI 74
CC(=O)N/C(=C/c1ccc(OS(=O)(=O)c2ccc(C)cc2)cc1)C(=O)Nc1ccc(C(=O)O)cc1	none
CCN(CC)C(=O)CN1C(=O)/C(=C/c2ccccc2)SC1=S	none
Nc1cc2c(cc1[N+](=O)[O-])OCO2	PABP polyA inh active
CCN1C(=O)C2(C(C(=O)c3ccc(C)o3)=C(O)C(=O)N2CCCN(C)C)c2ccccc21 (configuration not stated)	none
N/C(Cc1cccc2ccccc12)=N\OC(=O)c1cccs1	PABP polyA inh active, eIF4H inh 84
CCCCCCCn1ccc(=N)cc1	PABP polyA inh active, eIF4H inh 0.6
Cc1nn(-c2ccccc2)c(N2CCCC2)c1/C=C1\N=C(c2ccc(F)cc2)OC1=O	EBV gp42 block 82
O=C(O)CC(C(=O)O)c1ccc(OCCCCOc2ccc(C(CC(=O)O)C(=O)O)cc2)cc1 (configuration not stated)	PABP polyA inh active, eIF4H inh 101 (no result: eIF4E 4G PPI, EBV gp42 block)
NC(CCC(=O)NC(CS)C(=O)NCC(=O)O)C(=O)O (configuration not stated)	none (no result: PABP polyA inh, eIF4H inh, eIF4E 4G PPI, EBV gp42 block)
O=C(COc1cc(Cl)ccc1Cl)Nc1nnc(C2CC2)s1	none (no result: eIF4E 4G PPI, EBV gp42 block)
Cc1ccc(C2C(C#N)=C(N)Oc3c2oc(CO)cc3=O)o1 (configuration not stated)	eIF4H inh 45
Cc1cc(CSc2ccccc2)ccc1NC(=O)c1cccc([N+](=O)[O-])c1	eIF4E 4G PPI 72[fluorescence artefact?]
CCc1ccc(C(N)=S)cc1	PABP polyA inh inconclusive, PABP1 MLLE inh 41
COC(=O)c1cc(=O)nc(NN=Cc2ccc(C)cc2)s1	none (no result: PABP polyA inh, eIF4H inh, eIF4E 4G PPI, EBV gp42 block)
CCCn1c(/C=C/c2ccccc2)nc2ccccc21	none
O=C(CN1CCN(Cc2ccc(Cl)cc2)CC1)N/N=C/c1ccccc1F	none
CN(c1ccccc1)S(=O)(=O)c1cccc(C(=O)NC2CCCCC2)c1	PABP1 MLLE inh 85 (no result: PABP polyA inh, eIF4H inh, eIF4E 4G PPI, EBV gp42 block)
O=C1CCCC(O)=C1Sc1ccccc1C(=O)O	eIF4H inh 87
COCCN1CN(S(=O)(=O)c2ccccc2)c2nc3ccccc3nc21	PABP1 MLLE inh 37
O=C(NCc1ccncc1)c1csc([C@@H]2O[C@H](CO)[C@@H](O)[C@H]2O)n1	none (no result: PABP polyA inh, eIF4H inh, eIF4E 4G PPI, EBV gp42 block)
CCN(CC)C(=O)CSc1nnc2nnc3cc(OC)ccc3n12	PABP polyA inh inconclusive, eIF4H inh inconclusive, EBV gp42 block 124
CC(=O)c1ccc(S(=O)(=O)N2CCN(c3nc(-c4cccnc4)nc4ccccc34)CC2)cc1	none (no result: PABP polyA inh, eIF4H inh, eIF4E 4G PPI, EBV gp42 block)
C[C@H]1CN([C@@H](C)CO)C(=O)CCCn2nncc2CO[C@H]1CN(C)C(=O)c1ccc2ccn(C)c2c1	none (no result: PABP polyA inh, eIF4H inh, eIF4E 4G PPI, EBV gp42 block)
CN(C(=O)Cn1nnc2ccccc2c1=O)C1CCCCC1	none (no result: eIF4E 4G PPI, EBV gp42 block)
COc1ccccc1NS(=O)(=O)c1ccc(NN=C2CCCC2)c([N+](=O)[O-])c1	eIF4E 4G PPI 67[fluorescence artefact?]
O=c1oc(/C=C/c2ccco2)nc2sc3c(c12)CCC3	PABP polyA inh active, eIF4H inh 73
Cc1ccc(C(=O)CSc2ncnc3sc4c(c23)CCCC4)cc1	eIF4E 4G PPI 33
COCCCN(CC(=O)Nc1ccc(F)cc1)S(=O)(=O)c1cccs1	none (no result: PABP polyA inh, eIF4H inh, eIF4E 4G PPI, EBV gp42 block)
Fc1ccc(CN2CC[C@H]3C=CCc4cccc(c43)C2)cc1	PABP1 MLLE inh 47.0 (no result: PABP polyA inh, eIF4H inh, eIF4E 4G PPI, EBV gp42 block)
CC(C)CC(N)c1csc(Nc2cc(Oc3ccccc3)ncn2)n1 (configuration not stated)	none (no result: PABP polyA inh, eIF4H inh, eIF4E 4G PPI, EBV gp42 block)
COc1ccc(C(CNC(=O)/C=C/c2c(Cl)nc3ccccn23)N(C)C)cc1 (configuration not stated)	PABP polyA inh active, eIF4H inh 7.6
NCCCC[C@H]1CNC(=O)C(=O)N1CCc1cccc(F)c1	none
CC(/C=N\NC(=O)CN1CCN(Cc2ccccc2)CC1)=C\c1ccco1	PABP polyA inh active, eIF4H inh inconclusive
CC1CCCCC12NC(=O)N(CC(=O)Nc1sc3c(c1C(N)=O)CCC3)C2=O (configuration not stated)	PABP polyA inh active, eIF4H inh 77.8
Cc1nnc(NC(=O)C2CCCN2C(=O)Nc2ccccc2)s1 (configuration not stated)	none (no result: eIF4E 4G PPI, EBV gp42 block)
Cn1c(=O)c(Nc2ccc(O)cc2)c2c3c(cccc31)C(=O)c1ccccc1-2	eIF4H inh inconclusive, EBV gp42 block 127
CCCN1C(=O)/C(=C\C=C2/Sc3ccccc3N2CC)SC1=S	none (no result: PABP1 MLLE inh)
CCn1c(SCC(=O)N/N=C/C(C)=C\c2ccco2)nnc1-c1ccccc1	PABP polyA inh active, eIF4H inh 51.4
CCCn1nc(C(=O)NNC(=O)c2cccc(S(=O)(=O)NC(C)C)c2)c2ccccc2c1=O	none (no result: eIF4E 4G PPI, EBV gp42 block)
CC(=O)OCCCn1c(C)[n+](C)c2cc(Cl)c(Cl)cc21	none
CN1CCN(C2=Nc3c(Cl)cc(Cl)c4cccc2c34)CC1	eIF4H inh inconclusive, EBV gp42 block 63
Cc1ccc(Cc2c(-c3ccc(F)cc3)nc3c(Cl)cc(C(F)(F)F)cn23)cc1	none (no result: PABP polyA inh, eIF4H inh, eIF4E 4G PPI, EBV gp42 block)
Clc1ccc(CN2CC[C@H]3C=CCc4cccc(c43)C2)cc1	none (no result: PABP polyA inh, eIF4H inh, eIF4E 4G PPI, EBV gp42 block)
